From PubChem BioAssay (NCI) come the findings set out here.

About 83,000 compounds went through this panel and 20% of them were active in at least one assay; those are over-represented in the sample as a whole.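 Treatment: one concentration, 48 hours, 96-well format. Scoring: percent growth, with anything below 10 considered active.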 Unmarked numbers belong to inactive results. Calls of active or inactive are those of the source.

Test systems include SR leukemia; RPMI-8226 leukemia; OVCAR-8 ovarian; OVCAR-5 ovarian; OVCAR-4 ovarian; SK-OV-3 ovarian; IGROV1 ovarian; OVCAR-3 ovarian; HS 578T breast; NCI/ADR-RES ovarian; T-47D breast; MDA-MB-435 melanoma; SW-620 colon; MCF7 breast; HCT-116 colon; HCC-2998 colon; KM12 colon; BT-549 breast.
Common to all, as to experiment: NCI-60 one-dose screen, 48 h (100 = growth as untreated, 0 = no growth, -100 = all killed)
What all share (conditions): 10 µM unless noted

Turning to `Cc1cc2oc(=O)cc(CP(=O)(O)O)c2cc1O`, the growth with SR leukemia was 106%; with RPMI-8226 leukemia, 118%; with OVCAR-8 ovarian, 99.5%; in the test with OVCAR-5 ovarian, 94%; in the test on OVCAR-4 ovarian it was 103%; in the test on SK-OV-3 ovarian, 105%. Also, the growth was 91.6% in the test with IGROV1 ovarian; 102% in the test on OVCAR-3 ovarian; 94.5% in the test with HS 578T breast; 105% with NCI/ADR-RES ovarian; 98.8% in the test on T-47D breast; 99.9% in the test with MDA-MB-435 melanoma. In addition, the growth in the test with SW-620 colon is 91.3%; with MCF7 breast, 88.9%; with HCT-116 colon it was 100%; with HCC-2998 colon it was 103%; in the test with KM12 colon, 102%.

Take `CN1CCN(C(=O)c2cc(-c3ccc4ncnc(N5CCc6cc(F)c(Cl)cc65)c4c3)cnc2N)CC1`: the growth with SR leukemia is 14.7%; in the test with RPMI-8226 leukemia, -25.7% (active); in the test on OVCAR-8 ovarian, 10.3%; in the test with OVCAR-5 ovarian, 9.22% (active); in the test on OVCAR-4 ovarian, -12.7% (active); in the test with SK-OV-3 ovarian it was 10.9%. The growth is -33.4% (active) in the test with IGROV1 ovarian; -42.8% (active) in the test with OVCAR-3 ovarian; -17.2% (active) with HS 578T breast; 8.74% (active) in the test on NCI/ADR-RES ovarian; -1.85% (active) in the test with T-47D breast; -2.06% (active) in the test on MDA-MB-435 melanoma. Moreover, the growth in the test with SW-620 colon was 4.9% (active); in the test with MCF7 breast it was 4.21% (active); in the test on HCT-116 colon it was -30.3% (active); in the test with HCC-2998 colon it was -7.55% (active); with KM12 colon, 10.7%.

Take `COP(=O)(OC)c1nnn(-c2cccc([N+](=O)[O-])c2)c1C`: the growth in the test on SR leukemia is 104%; with RPMI-8226 leukemia, 103%; with OVCAR-8 ovarian, 101%; in the test with OVCAR-5 ovarian, 104%; with OVCAR-4 ovarian, 103%; in the test with SK-OV-3 ovarian it was 123%. Besides, the growth in the test with IGROV1 ovarian is 110%; in the test on HS 578T breast it was 102%; in the test on NCI/ADR-RES ovarian, 103%; with T-47D breast, 99.4%; with BT-549 breast it was 105%; with MDA-MB-435 melanoma it was 108%. The growth is 100% with SW-620 colon; 97.9% in the test with MCF7 breast; 105% in the test with HCT-116 colon; 110% with HCC-2998 colon; 105% in the test on KM12 colon.

For `CCN(CC)c1ccc(/C=N/NC(=O)c2ccc(Nc3ccnc(C(F)(F)F)c3)cc2)c(O)c1`, the growth in the test on SR leukemia was 153%; in the test with RPMI-8226 leukemia, 20%; in the test on OVCAR-8 ovarian, 44.6%; in the test on OVCAR-5 ovarian, 32.5%; in the test with OVCAR-4 ovarian it was 32.4%; in the test with SK-OV-3 ovarian, 10.1%. Besides, the growth is 39.3% in the test on IGROV1 ovarian; 44% with OVCAR-3 ovarian; 64.9% in the test with HS 578T breast; 26.3% with NCI/ADR-RES ovarian; -2.74% (active) in the test with T-47D breast; 17.5% in the test with MDA-MB-435 melanoma. Besides, the growth with SW-620 colon is 41.5%; with MCF7 breast it was 13.9%; in the test on HCT-116 colon, 23.6%; in the test with HCC-2998 colon it was 38.3%; with KM12 colon, 24.6%.

Turning to `Nc1ccc([N+](=O)[O-])cc1N=C/C=C/c1ccccc1`, the growth in the test on SR leukemia was 35.5%; with RPMI-8226 leukemia, 25.6%; in the test with OVCAR-8 ovarian it was 79.9%; in the test on OVCAR-5 ovarian, 90.9%; in the test with OVCAR-4 ovarian, 79.4%; in the test on SK-OV-3 ovarian it was 87.6%. For the same compound, the growth with IGROV1 ovarian is 64.8%; in the test on OVCAR-3 ovarian it was 84.1%; in the test with HS 578T breast, 67.4%; with NCI/ADR-RES ovarian, 50.9%; with T-47D breast, 66.2%; in the test on MDA-MB-435 melanoma, 5.57% (active). Besides, the growth in the test with SW-620 colon was 35.3%; with MCF7 breast, 51.5%; in the test with HCT-116 colon it was 67.2%; in the test on HCC-2998 colon, 73%; in the test with KM12 colon, 40.3%.

Regarding `O=C(N/N=C/c1ccc(O)cc1O)c1ccc(Nc2ccnc(C(F)(F)F)c2)cc1`, the growth in the test with SR leukemia was 91.8%; in the test with RPMI-8226 leukemia, 59.2%; in the test on OVCAR-8 ovarian, 48.2%; with OVCAR-5 ovarian it was 53.2%; in the test with OVCAR-4 ovarian it was 38.6%; with SK-OV-3 ovarian, 38.9%. Further, the growth in the test on IGROV1 ovarian was 77.1%; with OVCAR-3 ovarian it was 61.6%; in the test with HS 578T breast it was 86.4%; in the test on NCI/ADR-RES ovarian it was 64.2%; with T-47D breast, 4.87% (active); in the test with MDA-MB-435 melanoma, 44.7%. Besides, the growth was 49.3% in the test with SW-620 colon; 25.5% in the test on MCF7 breast; 27.5% with HCT-116 colon; 64.7% in the test with HCC-2998 colon; 57.2% in the test with KM12 colon.

As to `COC(=O)C1=C(C(=O)Nc2cccnc2)C2OC1(C(Cc1ccccc1)Oc1ccccc1)C1OC21` (stereo not drawn), the growth is -23.7% (active) with SR leukemia; -11.8% (active) with RPMI-8226 leukemia; 86.4% in the test with OVCAR-8 ovarian; 79.7% in the test on OVCAR-5 ovarian; 75% with OVCAR-4 ovarian; 98.3% with SK-OV-3 ovarian. The growth in the test on IGROV1 ovarian was 77.7%; with OVCAR-3 ovarian, -53.5% (active); in the test on HS 578T breast it was 101%; with NCI/ADR-RES ovarian, 103%; in the test with T-47D breast, -46.7% (active); in the test with MDA-MB-435 melanoma, 77.8%. Besides, the growth with SW-620 colon was -64.9% (active); with MCF7 breast, 24.9%; in the test on HCT-116 colon, -46.3% (active); in the test on HCC-2998 colon it was 105%; with KM12 colon, 96.8%.

As to `CC(C)(C)c1cc(C=Nc2cccc(C(F)(F)F)c2)c(O)c(C(C)(C)C)c1`, the growth with SR leukemia was 77.7%; in the test on RPMI-8226 leukemia, 74.5%; with OVCAR-8 ovarian, 88.1%; with OVCAR-5 ovarian, 105%; in the test with OVCAR-4 ovarian, 97.3%; with SK-OV-3 ovarian it was 100%. Moreover, the growth with IGROV1 ovarian is 105%; in the test on HS 578T breast, 102%; in the test on NCI/ADR-RES ovarian, 99.9%; in the test with T-47D breast, 88.5%; in the test on BT-549 breast it was 106%; in the test on MDA-MB-435 melanoma, 108%. Besides, the growth in the test on SW-620 colon was 101%; in the test with MCF7 breast, 97.7%; in the test with HCT-116 colon, 94.1%; with HCC-2998 colon, 108%; in the test on KM12 colon, 102%.

For the compound `COc1ccc(C(c2cc(OC)c(OC)c(OC)c2)N2CCCC2)cc1` (stereo not drawn), the growth in the test on SR leukemia was 23.9%; with RPMI-8226 leukemia, 97.4%; in the test with OVCAR-8 ovarian it was 95.6%; with OVCAR-5 ovarian it was 92.6%; in the test on OVCAR-4 ovarian it was 101%; in the test with SK-OV-3 ovarian it was 77.5%. The growth in the test with IGROV1 ovarian was 82.9%; with OVCAR-3 ovarian, 66.6%; in the test on HS 578T breast, 80.4%; in the test with NCI/ADR-RES ovarian, 69.4%; with T-47D breast, 89.8%; with MDA-MB-435 melanoma it was -21.8% (active). Moreover, the growth in the test with SW-620 colon is 47.8%; in the test with MCF7 breast, 64.1%; in the test with HCT-116 colon, 62.3%; in the test with HCC-2998 colon, 89.1%; with KM12 colon it was 43.9%.
